The values that follow come from PubChem BioAssay AID1347140 (National Center for Advancing Translational Sciences (NCATS), 2019).

The list shows a part of the results. Inconclusive results are not listed. Values without a mark were called inactive. Active and inactive are the calls of the source. The call rests on the fitted dose curve; in most records, active means well fitted inhibition curve with a large enough effect; inconclusive means small, poorly fitted or top-dose-only effect; inactive means no such curve, though single readings can be large or run the other way.

The nature of the test: qHTS of pediatric cancer cell lines to identify multiple opportunities for drug repurposing: Orthogonal 3D viability screen for MG 63 (6-TG R) cells. To be noted: MG-63 (6-TG R) 3D spheroid viability, PI/Hoechst imaging, 72 h; series mostly up to 30.7 µM; activity, negative = reduced viability: at the top concentration. The text has this:
Drug repurposing or repositioning has been offered as a strategy for drug development in oncology programs. This approach has special potential for childhood cancers and other rare or orphan diseases, where the expected return on new drug development has been a disincentive to pharmaceuticals. […] In this project we exploit the poly-pharmacology of drugs to discover new indications via phenotypic screening of a panel of 19 well-characterized cell lines derived from solid tumors seen in children and adolescents. The goal is to identify approved drugs with previously unrecognized anticancer properties that has the potential to reveal new mechanisms and biological processes involved in carcinogenesis or drug resistance. We employed a titration-based paradigm (quantitative high-throughput screening or qHTS), where all compounds were tested at multiple concentrations for their effect on cell viability. Concentration-response curves (CRCs) were derived directly from the primary screen, and both potency and efficacy values were used to identify compounds with robust bioactivity profiles. […] These two assays will be used to validate active compounds and assess the correlation of compound's potency in 2D vs 3D cultures on selected cell lines. Assay Submitter: Nathalia J. Martinez, National Center for Advancing Translational Sciences, National Institutes of Health, Rockville, MD, USA; email: natalia.martinez@nih.gov Shen, M et al. Quantitative high-throughput phenotypic screening of pediatric cancer cell lines identifies multiple opportunities for drug repurposing. Oncotarget 2017 Dec 19;9(4):4758-4772. PMID 29435139.
The cells were obtained from University of North Carolina (UNC), Pediatric Preclinical Testing Program (PPT), and Coriell Institute (CI). qHTS viability in 3D culture: Cells were assayed in phenol red-free growth media at a density of 1,000 cells/well, with the exception of Daoy, and SH-N-SH which were assayed at 1,500 cells/ well. Thirty muL of cells were dispensed into 384-well, ULA, round bottom plates (Corning) using a Multidrop dispenser. […] Spheroid viability was first determined by high-content imaging using Hoechst 33342 and Propidium Iodide (PI, ThermoFisher Scientific), followed by addition of CellTiter-Glo 3D (Promega). […] Plates were incubated for 30 min at RT on a VWR microplate shaker (300 rpm) and analyzed for luminescence intensity using a ViewLux High-throughput CCD imager equipped with clear filters. […] The data were exported to Excel, and the average fluorescent intensities were used to calculate the ratio of PI over Hoechst, which was used to quantify viability. […]
In general terms: Quantitative high-throughput screening tests each substance at several concentrations.
As for `CC[C@H]1CN2CCc3cc(OC)c(OC)cc3[C@@H]2C[C@@H]1C[C@H]1NCCc2cc(OC)c(OC)cc21`, the Potency was 810 nM (active).
On the same count and under the same terms, the same measure for `CC(NCc1ccc2c(c1)nc(NC(=O)c1ccc(-c3cn[nH]c3)s1)n2CC(C)(C)O)C(C)(C)C` (centres undefined): 722 nM (active); for `COc1c(C)c2c(c(O)c1C/C=C(\C)CCC(=O)O)C(=O)OC2`: 909 nM (active).
Take `CC[C@]1(O)C[C@@H]2CN(CCc3c([nH]c4ccccc34)[C@@](C(=O)OC)(c3cc4c(cc3OC)N(C)[C@H]3[C@@](O)(C(=O)OC)[C@H](OC(C)=O)[C@]5(CC)C=CCN6CC[C@]43[C@@H]65)C2)C1`: the “activity, negative = reduced viability” value was 12%.
